cytoskel mod = modifiers of F-actin cytoskeleton organization, primary screen, imaging, HUVEC, phalloidin staining, high-content imaging; HUVEC TNFa F-actin phalloidin imaging; inhibition, % at 2 µM; 91,000 tested, 0.18% active; AID 836, 2007;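 active means inhibition above the batch mean plus 3 SD and confirmed as a hit by visual image inspection, cut at about 30% in these data, passing the limit was not always enough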
CYP2C19 act = human CYP2C19 activators, primary screen, biochemical, luminescence; 96,000 tested, under 10 active; Cytochrome P450 2C19 (Homo sapiens), P33261; activation factor at 5 µM; recombinant CYP2C19, luciferin-H EGE luminescence; stronger effect = higher value; 0 = fully inhibited enzyme, 1 = untreated enzyme;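 active means activation factor of at least 2 at 5 µM in the primary screen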;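 further: 0 = wells with 2.5 mM tranylcypromine and 1 = vehicle-only wells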
Target sequence (P33261 whole entry, looked up): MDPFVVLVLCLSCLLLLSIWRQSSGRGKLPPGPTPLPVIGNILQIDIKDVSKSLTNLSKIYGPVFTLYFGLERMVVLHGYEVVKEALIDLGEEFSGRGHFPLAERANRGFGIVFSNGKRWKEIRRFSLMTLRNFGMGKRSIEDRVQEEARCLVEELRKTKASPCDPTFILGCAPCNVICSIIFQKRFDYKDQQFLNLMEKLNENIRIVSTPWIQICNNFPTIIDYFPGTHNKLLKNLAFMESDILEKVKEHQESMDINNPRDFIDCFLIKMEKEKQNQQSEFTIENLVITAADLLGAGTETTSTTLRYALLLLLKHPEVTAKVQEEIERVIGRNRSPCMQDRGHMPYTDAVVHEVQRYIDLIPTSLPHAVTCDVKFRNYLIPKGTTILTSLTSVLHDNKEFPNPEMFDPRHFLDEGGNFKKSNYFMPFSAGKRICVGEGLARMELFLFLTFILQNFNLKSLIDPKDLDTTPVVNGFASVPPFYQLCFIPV
CYP2C19 inh = blockers of cytochrome P450 2C19 activity – biochemical, luminescence, ADME assay, primary screen; P33261; CYP2C19 Supersomes, luciferin-H EGE luminescence, 30 min; inhibition, % at 5 µM; 96,000 tested, 21% active; AID 778, 2007;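 active means CYP2C19 inhibition above a set limit at 5 µM in the primary screen, cut at about 50% in these data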;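 further: plate controls were negative control wells for no effect and 2.5 mM tranylcypromine positive control for full effect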
CYP2C9 activ = human CYP2C9 activators, primary screen, biochemical, luminescence | activation factor at 5 µM | Cytochrome P450 2C9 (Homo sapiens), P11712 | recombinant CYP2C9, luciferin-H conversion; stronger effect = higher value; factor 1 = untreated enzyme, 0 = blocked | 96,000 tested, 1.4% active;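 active means activation factor of 2 or more for CYP2C9 at a 5 µM dose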;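 further: 0 = sulfaphenazole-blocked wells and 1 = vehicle-only wells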
E-sel TNF inh = E-selectin induction blockers in HUVEC – imaging, immunofluorescence, high content, primary screen | HUVEC TNFa-induced E-selectin immunofluorescence | inhibition, % at 2 µM | 120,000 tested, 0.71% active | AID 1246, 2008;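 active means inhibition above the batch mean plus 3 SD, and confirmed as a hit on visual image review, cut at about 43% in these data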;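 further: 0% = TNF-stimulated DMSO wells and 100% = unstimulated control wells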
CYP2C9 inhib = blockers of cytochrome P450 2C9 activity – biochemical, luminescence, ADME assay, primary screen. inhibition, % at 5 µM. AID 777, 2007. 96,000 tested, 20% active. CYP2C9 Supersomes, luciferin-H conversion. P11712;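 active means blocking of liver enzyme CYP2C9 beyond about 50% at 5 µM, limit read from the data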
* = called active by the depositor; . = no result shown. The list is not random: actives were taken first. Their share in the collection is about 22%.

SMILES | cytoskel mod | CYP2C19 act | CYP2C19 inh | CYP2C9 activ | E-sel TNF inh | CYP2C9 inhib
CC(C)OC(=O)CCCN1C(=O)c2ccc(N)cc2C1=O | 3 | 0.3 | 74* | 1.2 | . | -18
CCC1CCc2c(sc(NC(=O)CSc3nc(-c4ccco4)cc(C(F)(F)F)n3)c2C#N)C1 (stereo not drawn) | 1 | 0.3 | 69* | 0.1 | -1 | 89*
O=C(OCn1nnc2ccccc2c1=O)C1COc2ccccc2O1 (stereo not drawn) | -7 | 0.9 | 7 | 1 | -9 | -2
CCOC(=O)c1c(NC(=O)CN2CCOCC2)sc(C(=O)NC)c1C | -8 | 0.6 | 37 | 0.6 | -3 | 39
CCOC(=O)CSc1nc2cc(C(=O)N3CCC(C(N)=O)CC3)ccc2c(=O)n1-c1ccccc1 | -2 | 0.7 | 26 | 0.4 | 6 | 59*
Cc1ccc(-c2noc(-c3ccccc3Br)n2)cc1 | 13 | 1.1 | -7 | 1.3 | -22 | -27
CCC(C)(C)n1c(=O)[nH]c2c(c1=O)CCC2 | 10 | 0.9 | 15 | 1 | . | 1
Cc1cccc(OCC(=O)Nc2nc3ccc([N+](=O)[O-])cc3s2)c1 | -3 | 0.3 | 70* | 0.1 | -12 | 91*
COc1cccc(NC2CC(=O)N(CCc3ccccc3)C2=O)c1 (stereo not drawn) | 13 | 0.5 | 50 | 0.8 | -54 | 21
C=CCn1c(C)cc(C(=O)CN2C(=O)NC3(CCCc4ccccc43)C2=O)c1C (stereo not drawn) | -4 | 0.6 | 44 | 0.2 | 3 | 82*
CCOC(=O)c1[nH]c(C)c(C(=O)OCC)c1C | -14 | 0.2 | 84* | 0.2 | . | 75*
O=C(OCCN(C1=NS(=O)(=O)c2ccccc21)c1ccc(Cl)cc1)c1ccco1 | -8 | 0.1 | 86* | 0.2 | -14 | 85*
O=C(C(Cc1ccccc1)n1cccc1)N1CCN(Cc2ccccc2)CC1 (stereo not drawn) | 8 | 0.8 | 23 | 0.4 | 16 | 62*
Cc1ccnc2c(N3C(=O)C4C5c6ccccc6C(c6ccccc65)C4C3=O)cccc12 (stereo not drawn) | -3 | 0.6 | 38 | 0.8 | -4 | 20
Nc1ccc(S(=O)(=O)Nc2ccc(S(N)(=O)=O)cc2)cc1 | . | 1 | 1 | 0.8 | -24 | 15
CN(C)CCCNc1oc(-c2ccc(Cl)cc2)nc1C#N | -3 | . | . | . | -29 | .
COc1ccc(CNC(=S)Nc2ccccc2C)cc1 | 17 | 0 | 98* | 0.9 | 9 | 7
CC1CC(=O)Nc2ccccc2N1S(=O)(=O)c1ccccc1 (stereo not drawn) | -1 | 1 | -1 | 1.8 | -8 | -84
Cc1cccc(-c2nc(CS(=O)CC(=O)N3CCN(C)CC3)c(C)o2)c1 (stereo not drawn) | . | 0.9 | 8 | 1 | . | 4
CCN(CC)C(=O)Cn1cc(C(=O)C(=O)N2CCCc3ccccc32)c2ccccc21 | . | . | . | . | 1 | .
Cc1cc(C)cc(NC(=S)NCc2cccn2C)c1 | 4 | 0.9 | 14 | 2.1* | -3 | -110
Clc1ccc(-c2noc(CSc3nnc(Cc4cccs4)n3-c3ccccc3)n2)cc1 | -2 | 0.5 | 50 | 0.6 | 13 | 44
COc1ccc(OC)c(NC(=O)CSc2nnc(C)n2Cc2ccccc2)c1 | 25 | 0.1 | 87* | 0.7 | -4 | 29
O=C(O)C1CCCCN1S(=O)(=O)c1ccc(Cl)s1 (stereo not drawn) | -12 | 0.7 | 25 | 0.5 | 7 | 47
CC1CCN(C(c2cc3cc4c(cc3[nH]c2=O)OCO4)c2nnnn2CC2CCCO2)CC1 (stereo not drawn) | 3 | 1 | 0 | 1 | 3 | 2
Cc1nc(SCC(=O)OCc2ccccc2)c2c(=O)n(C)c(=O)n(C)c2n1 | -5 | 0.9 | 10 | 0.9 | . | 10
